Results filed as inconclusive are left out. Active and inactive are the calls of the source. Rule for the calls: active = hit-call score of the fitted dose curve at least 0.9, where 1 is the maximum; inconclusive = response in the unintended direction; inactive = score below 0.9.
How the values were obtained:
[1] = ACEA_AR_agonist_AUC_viability: ACEA Biosciences xCELLigence Real-Time Cell Analysis on Androgen Receptor Agonism for Viability (AID 2283775);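 for AC50: viability read 80 hours after compound addition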
Method in brief: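 22Rv1 cells; impedance growth kinetics; 8-pt 1:4 dilutions from 100 uM top final, ≤0.5% DMSO; n = 2; 80 h read; AUC viability, loss-of-signal vs DMSO.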

[2] = ACEA_AR_antagonist_AUC_viability: ACEA Biosciences xCELLigence Real-Time Cell Analysis on Androgen Receptor Antagonism for Viability (AID 2283776);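 note: 22Rv1 human prostate cancer cells growing on impedance electrode plates; area under impedance growth curve at 80 h after dosing as viability; hits lower the growth signal relative to DMSO meaning cytotoxicity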
Method in brief: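 Impedance read-out (RT-CES): area under growth curve at 80 h post-dose, loss of signal scored vs DMSO baseline. 22Rv1 cells; 8-pt 1:4 series, top 100 uM final, ≤0.5% DMSO; biological duplicate.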

[3] = ACEA_ER_AUC_viability: ACEA Biosciences xCELLigence Real-Time Cell Analysis on Estrogen Receptor Agonism for Viability (AID 2283782);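 note: hit means loss of impedance signal meaning reduced cell growth or viability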
Method in brief: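 Read-out: real-time electrical impedance (RT-CES) area under curve, loss of signal taken as reduced viability, normalized to DMSO baseline. T-47D cells, charcoal-stripped serum medium, compounds up to 100 uM final, continuous exposure, 80 h.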

[4] = system: frog Estrogen Receptor (ESR2), gene 100174814; experiment: ATG_frER2_XSP1: Attagene TRANS-FACTORIAL Multi-Species (XSP1) HepG2 Assay for frog Estrogen Receptor (ESR2) (AID 2283774)
Method in brief: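 HepG2, transient MRTU transfection (GAL4-UAS reporters, exogenous NR-Gal4 chimeras); 24 h compound exposure; 3 nM 6α-fluorotestosterone co-added; total RNA → RT-PCR → 6-FAM primer extension → HpaI → CE. Positive direction vs DMSO.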

[5] = biological target: chicken Estrogen Receptor (ESR1), ESR1 (gene 396099) (UniProt P06212); experiment: ATG_chERa_XSP1: Attagene TRANS-FACTORIAL Multi-Species (XSP1) HepG2 Assay for chicken Estrogen Receptor (ESR1) (AID 2283779)
Method in brief: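 Read-out: fluorescent reporter mRNA fragments resolved by capillary electrophoresis after RT-PCR and HpaI digestion. Transfected HepG2 cells carried chimeric NR-Gal4 constructs, were dosed 24 h with 3 nM 6-alpha-fluorotestosterone added, and activity was fitted upward relative to DMSO.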

[6] = biological target: Estrogen receptor (Homo sapiens) (UniProt P03372); experiment: ATG_hERa_XSP1: Attagene TRANS-FACTORIAL Multi-Species (XSP1) HepG2 Assay for human Estrogen Receptor (ESR1) (AID 2283780)
Method in brief: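 Reporter transcripts from multiplexed GAL4-UAS units driven by NR-Gal4 chimeras in transiently transfected HepG2 were measured by RT-PCR with capillary electrophoresis 24 h post-dose, with 3 nM 6-alpha-fluorotestosterone present; gain-of-signal relative to DMSO.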

[7] = system: turtle Estrogen Receptor (ESR1), gene 101933533; experiment: ATG_trERa_XSP1: Attagene TRANS-FACTORIAL Multi-Species (XSP1) HepG2 Assay for turtle Estrogen Receptor (ESR1) (AID 2283781)
Method in brief: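 Transfect HepG2 with reporter units → dose chemical 24 h (medium has 3 nM 6-alpha-fluorotestosterone) → isolate RNA, RT-PCR → FAM primer extension, HpaI digest → capillary electrophoresis; gain of signal vs DMSO.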

AR (gene 367) [8] = biological target: AR (gene 367) (UniProt P10275); experiment: ACEA_AR_antagonist_80hr: ACEA Biosciences xCELLigence Real-Time Cell Analysis on Androgen Receptor Antagonism for Proliferation (AID 2283787);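 note: 22Rv1 human prostate cancer cells with growth followed by electrical impedance; hits lower the impedance growth signal relative to DMSO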
Method in brief: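 Measures real-time proliferation of 22Rv1 prostate cancer cells by electrode impedance at 80 hours after dosing. Test articles ran at eight concentrations (1:4 steps, top 100 uM final) in biological duplicate.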

[9] = biological target: Estrogen receptor beta (Homo sapiens) (UniProt Q92731); experiment: ATG_hERb_XSP1: Attagene TRANS-FACTORIAL Multi-Species (XSP1) HepG2 Assay for human Estrogen Receptor (ESR2) (AID 2283788)
Method in brief: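 Transient MRTU transfection of HepG2; ERβ–GAL4 TRANS format; 24 h dosing; 3 nM 6α-fluorotestosterone co-added; RNA → RT-PCR → 6-FAM primer extension → CE; activity vs DMSO.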

[10] = biological target: GAL4 Transcription Factor (Internal Marker), GAL4 (gene 855828) (UniProt P04386); experiment: ATG_GAL4_XSP1: Attagene TRANS-FACTORIAL Multi-Species (XSP1) HepG2 Assay for GAL4 Transcription Factor (Internal Marker) (AID 2283789)
Method in brief: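 This background-control endpoint measures GAL4-driven reporter mRNA via RT-PCR and capillary electrophoresis of labelled fragments. Transiently transfected HepG2 cells were treated 24 h, with 3 nM 6-alpha-fluorotestosterone included, and gain-of-signal was fitted against DMSO.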

[11] = ATG_M_06_XSP1: Attagene TRANS-FACTORIAL Multi-Species (XSP1) HepG2 Assay for M06 Transcription Factor (Internal Marker) (AID 2283790)
Method in brief: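 This background-control readout tracks M06 reporter mRNA, measured by RT-PCR and capillary electrophoresis. HepG2 cells transiently carrying the GAL4-UAS reporter panel were dosed for 24 h with 3 nM 6-alpha-fluorotestosterone added for partial AR stimulation; increases were scored relative to DMSO.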

[12] = ATG_M_61_XSP1: Attagene TRANS-FACTORIAL Multi-Species (XSP1) HepG2 Assay for M61 Transcription Factor (Internal Marker) (AID 2283797)
Method in brief: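 Background-control readout: reporter transcripts measured by RT-PCR and capillary electrophoresis 24 h after dosing transiently transfected HepG2 multi-reporter cells, with 3 nM 6-alpha-fluorotestosterone present. Fitted in the positive direction relative to DMSO.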

[13] = ATG_M_32_XSP1: Attagene TRANS-FACTORIAL Multi-Species (XSP1) HepG2 Assay for M32 Transcription Factor (Internal Marker) (AID 2283799)
Method in brief: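 Reporter transcripts from the M32 internal-control unit measured by RT-PCR, FAM labelling, HpaI digestion and capillary electrophoresis after 24 h compound exposure of transfected HepG2, 3 nM 6-alpha-fluorotestosterone included; DMSO baseline, positive-direction fit.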

[14] = biological target: Peroxisome proliferator-activated receptor gamma (Homo sapiens) (UniProt P37231); experiment: ATG_hPPARg_XSP1: Attagene TRANS-FACTORIAL Multi-Species (XSP1) HepG2 Assay for human Peroxisome Proliferator-activated Receptor gamma (PPARg) (AID 2283800)
Method in brief: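 Reporter mRNA induction, measured by RT-PCR with capillary electrophoresis 24 h after dosing, scored as gain over DMSO. Transfected HepG2 cells express exogenous NR-Gal4 chimeras driving GAL4-UAS reporters; medium includes 3 nM 6-alpha-fluorotestosterone.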

[15] = system: zebrafish Peroxisome Proliferator-activated Receptor gamma (PPARg), gene 557037; experiment: ATG_zfPPARg_XSP1: Attagene TRANS-FACTORIAL Multi-Species (XSP1) HepG2 Assay for zebrafish Peroxisome Proliferator-activated Receptor gamma (PPARg) (AID 2283801)
Method in brief: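 Trans-activation readout of chimeric zebrafish PPARg–GAL4 in transiently transfected human HepG2 cells, 24 h chemical exposure (medium includes 3 nM 6-alpha-fluorotestosterone). Reporter transcripts measured by RT-PCR and capillary electrophoresis, fitted as gain over DMSO.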

[16] = biological target: mouse Peroxisome Proliferator-activated Receptor gamma (PPARg), Pparg (gene 19016) (UniProt P37238); experiment: ATG_mPPARg_XSP1: Attagene TRANS-FACTORIAL Multi-Species (XSP1) HepG2 Assay for mouse Peroxisome Proliferator-activated Receptor gamma (PPARg) (AID 2283802)
Method in brief: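 Readout is reporter mRNA induction, measured by RT-PCR with 6-FAM labelling, HpaI digestion and capillary electrophoresis, 24 h post-dose relative to DMSO. Transient multi-reporter transfection of human HepG2 with mouse PPARg–GAL4 fusion; 3 nM 6-alpha-fluorotestosterone included.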

AR (gene 367) [17] = biological target: AR (gene 367) (UniProt P10275); experiment: ACEA_AR_agonist_80hr: ACEA Biosciences xCELLigence Real-Time Cell Analysis on Androgen Receptor Agonism for Proliferation (AID 2283783);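 note: hits increase impedance growth signal above DMSO baseline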
Method in brief: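 Impedance (RT-CES) growth signal at 80 h post-dose; 22Rv1 cells, 8-pt 1:4 series, top 100 uM final, DMSO ≤0.5%; duplicate plates; gain-of-signal fit relative to DMSO baseline.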

[18] = STM_H9_NormalizedViability: Cytotoxicity Assessment at 120 hours in the Stemina devTOX quickPredict H9 human embryonic stem cell (hESC)-based Assay (AID 2283784)
Method in brief: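 Viability endpoint: background-corrected CellTiter-Fluor RFU expressed relative to the 0.1% DMSO mean on each plate. Undifferentiated H9 cells were treated with daily re-dosing and media change, and loss of signal was fitted.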

Measured: AC50

Chain of AR (gene 367) (P10275 whole entry, looked up): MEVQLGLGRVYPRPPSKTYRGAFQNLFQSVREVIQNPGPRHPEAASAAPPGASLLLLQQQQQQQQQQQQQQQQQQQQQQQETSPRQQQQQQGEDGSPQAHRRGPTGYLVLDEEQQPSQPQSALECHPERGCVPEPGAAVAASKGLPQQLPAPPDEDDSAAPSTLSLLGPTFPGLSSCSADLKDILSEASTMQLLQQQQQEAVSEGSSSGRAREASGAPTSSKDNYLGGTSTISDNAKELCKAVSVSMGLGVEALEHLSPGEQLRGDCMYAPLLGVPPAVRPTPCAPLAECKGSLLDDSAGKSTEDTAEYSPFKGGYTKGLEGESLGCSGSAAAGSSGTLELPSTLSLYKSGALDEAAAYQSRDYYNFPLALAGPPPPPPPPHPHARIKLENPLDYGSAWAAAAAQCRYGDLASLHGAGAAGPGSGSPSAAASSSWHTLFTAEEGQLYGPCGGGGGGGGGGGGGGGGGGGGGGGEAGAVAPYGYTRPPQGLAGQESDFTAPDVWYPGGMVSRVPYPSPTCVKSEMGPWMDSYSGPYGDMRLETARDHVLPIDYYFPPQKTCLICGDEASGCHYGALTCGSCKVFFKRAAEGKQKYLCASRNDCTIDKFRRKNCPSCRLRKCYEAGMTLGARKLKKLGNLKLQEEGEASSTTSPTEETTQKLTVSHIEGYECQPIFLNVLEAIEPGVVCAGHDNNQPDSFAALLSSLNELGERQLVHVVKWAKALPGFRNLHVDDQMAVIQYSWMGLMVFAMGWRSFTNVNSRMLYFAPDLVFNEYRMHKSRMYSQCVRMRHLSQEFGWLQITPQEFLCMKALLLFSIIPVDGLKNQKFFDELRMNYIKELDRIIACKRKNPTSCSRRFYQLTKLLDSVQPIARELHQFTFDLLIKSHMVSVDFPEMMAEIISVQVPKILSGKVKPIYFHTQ
Chain of mouse Peroxisome Proliferator-activated Receptor gamma (PPARg), Pparg (gene 19016) (P37238 whole entry, looked up, the tested form may be a part): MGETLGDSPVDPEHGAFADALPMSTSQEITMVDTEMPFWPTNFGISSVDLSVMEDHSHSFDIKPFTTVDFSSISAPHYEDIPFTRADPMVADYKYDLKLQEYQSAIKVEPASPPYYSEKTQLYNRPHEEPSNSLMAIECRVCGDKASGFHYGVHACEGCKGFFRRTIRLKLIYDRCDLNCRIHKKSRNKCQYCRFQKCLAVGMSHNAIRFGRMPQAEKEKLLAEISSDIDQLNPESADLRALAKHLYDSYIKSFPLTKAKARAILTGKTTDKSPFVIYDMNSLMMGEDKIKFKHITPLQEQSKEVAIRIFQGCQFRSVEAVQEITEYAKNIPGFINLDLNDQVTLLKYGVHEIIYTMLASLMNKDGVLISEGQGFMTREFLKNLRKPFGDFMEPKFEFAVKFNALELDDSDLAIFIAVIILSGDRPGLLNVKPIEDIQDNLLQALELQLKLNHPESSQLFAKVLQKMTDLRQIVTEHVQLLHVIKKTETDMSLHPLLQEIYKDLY
Chain of Peroxisome proliferator-activated receptor gamma (Homo sapiens) (P37231 whole entry, looked up, the tested form may be a part): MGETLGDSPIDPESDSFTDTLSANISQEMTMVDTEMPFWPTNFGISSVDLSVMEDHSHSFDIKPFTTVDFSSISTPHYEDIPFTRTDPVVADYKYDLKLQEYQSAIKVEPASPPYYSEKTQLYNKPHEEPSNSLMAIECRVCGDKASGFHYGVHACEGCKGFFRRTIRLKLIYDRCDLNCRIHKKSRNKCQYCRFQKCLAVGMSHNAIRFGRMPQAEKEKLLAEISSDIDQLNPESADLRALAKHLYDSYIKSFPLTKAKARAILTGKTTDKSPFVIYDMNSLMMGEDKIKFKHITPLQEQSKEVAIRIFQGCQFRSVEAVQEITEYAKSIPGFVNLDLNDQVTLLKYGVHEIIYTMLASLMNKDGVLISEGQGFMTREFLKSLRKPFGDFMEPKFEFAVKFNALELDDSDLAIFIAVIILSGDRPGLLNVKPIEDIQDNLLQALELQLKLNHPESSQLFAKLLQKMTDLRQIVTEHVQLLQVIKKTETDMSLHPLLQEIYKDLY
Chain of GAL4 Transcription Factor (Internal Marker), GAL4 (gene 855828) (P04386 whole entry, looked up, the tested form may be a part): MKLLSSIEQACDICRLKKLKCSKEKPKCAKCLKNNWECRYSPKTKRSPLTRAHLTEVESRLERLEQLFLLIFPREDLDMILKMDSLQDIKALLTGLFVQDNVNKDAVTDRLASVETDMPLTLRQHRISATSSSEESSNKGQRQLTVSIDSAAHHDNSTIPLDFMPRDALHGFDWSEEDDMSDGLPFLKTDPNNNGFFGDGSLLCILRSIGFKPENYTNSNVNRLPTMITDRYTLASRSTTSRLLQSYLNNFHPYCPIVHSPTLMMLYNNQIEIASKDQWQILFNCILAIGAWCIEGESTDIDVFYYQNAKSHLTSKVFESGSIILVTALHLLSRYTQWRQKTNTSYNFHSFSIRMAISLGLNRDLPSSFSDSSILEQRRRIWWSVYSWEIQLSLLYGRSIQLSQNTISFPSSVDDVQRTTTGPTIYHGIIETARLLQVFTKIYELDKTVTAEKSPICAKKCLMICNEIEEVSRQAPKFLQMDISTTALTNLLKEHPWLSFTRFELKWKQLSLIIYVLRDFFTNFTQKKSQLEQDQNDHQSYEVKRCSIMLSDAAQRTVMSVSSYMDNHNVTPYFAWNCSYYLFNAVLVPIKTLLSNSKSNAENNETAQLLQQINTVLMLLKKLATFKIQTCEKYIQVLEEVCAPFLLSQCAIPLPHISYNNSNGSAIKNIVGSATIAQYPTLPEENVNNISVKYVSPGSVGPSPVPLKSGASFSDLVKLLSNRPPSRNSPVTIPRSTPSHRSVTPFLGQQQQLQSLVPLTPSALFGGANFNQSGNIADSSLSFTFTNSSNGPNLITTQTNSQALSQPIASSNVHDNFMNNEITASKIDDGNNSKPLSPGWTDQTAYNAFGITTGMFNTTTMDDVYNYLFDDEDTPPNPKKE
Chain of Estrogen receptor beta (Homo sapiens) (Q92731 whole entry, looked up, the tested form may be a part): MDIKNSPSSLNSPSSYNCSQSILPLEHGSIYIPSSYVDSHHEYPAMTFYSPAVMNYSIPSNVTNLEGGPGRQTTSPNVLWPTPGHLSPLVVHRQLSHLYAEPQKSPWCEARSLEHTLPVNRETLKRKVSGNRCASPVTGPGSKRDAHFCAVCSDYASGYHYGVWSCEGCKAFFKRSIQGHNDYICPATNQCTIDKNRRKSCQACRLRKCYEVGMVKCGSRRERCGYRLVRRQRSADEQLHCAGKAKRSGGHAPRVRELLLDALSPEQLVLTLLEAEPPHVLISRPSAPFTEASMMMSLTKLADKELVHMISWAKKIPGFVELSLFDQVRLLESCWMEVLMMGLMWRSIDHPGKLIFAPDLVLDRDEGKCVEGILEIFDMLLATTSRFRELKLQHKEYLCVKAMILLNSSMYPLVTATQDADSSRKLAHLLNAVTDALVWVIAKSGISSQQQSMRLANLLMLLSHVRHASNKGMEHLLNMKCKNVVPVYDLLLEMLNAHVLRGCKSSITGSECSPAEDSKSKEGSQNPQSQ
Chain of Estrogen receptor (Homo sapiens) (P03372 whole entry, looked up, the tested form may be a part): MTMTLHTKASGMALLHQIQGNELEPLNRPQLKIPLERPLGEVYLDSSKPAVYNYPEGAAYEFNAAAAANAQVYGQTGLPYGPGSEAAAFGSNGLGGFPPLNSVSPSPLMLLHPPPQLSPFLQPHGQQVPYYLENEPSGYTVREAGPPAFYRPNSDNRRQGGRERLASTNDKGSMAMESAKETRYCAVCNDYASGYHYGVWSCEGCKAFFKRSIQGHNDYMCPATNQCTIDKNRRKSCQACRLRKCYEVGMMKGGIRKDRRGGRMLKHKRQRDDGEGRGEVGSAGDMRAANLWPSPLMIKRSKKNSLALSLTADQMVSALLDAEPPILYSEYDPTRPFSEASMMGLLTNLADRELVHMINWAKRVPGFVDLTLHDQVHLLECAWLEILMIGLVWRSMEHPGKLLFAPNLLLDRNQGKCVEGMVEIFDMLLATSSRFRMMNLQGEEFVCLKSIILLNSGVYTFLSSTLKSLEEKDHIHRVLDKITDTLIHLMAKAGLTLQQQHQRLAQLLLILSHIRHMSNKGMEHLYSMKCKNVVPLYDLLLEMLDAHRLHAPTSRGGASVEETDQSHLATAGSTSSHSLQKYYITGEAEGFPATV
Chain of chicken Estrogen Receptor (ESR1), ESR1 (gene 396099) (P06212 whole entry, looked up, the tested form may be a part): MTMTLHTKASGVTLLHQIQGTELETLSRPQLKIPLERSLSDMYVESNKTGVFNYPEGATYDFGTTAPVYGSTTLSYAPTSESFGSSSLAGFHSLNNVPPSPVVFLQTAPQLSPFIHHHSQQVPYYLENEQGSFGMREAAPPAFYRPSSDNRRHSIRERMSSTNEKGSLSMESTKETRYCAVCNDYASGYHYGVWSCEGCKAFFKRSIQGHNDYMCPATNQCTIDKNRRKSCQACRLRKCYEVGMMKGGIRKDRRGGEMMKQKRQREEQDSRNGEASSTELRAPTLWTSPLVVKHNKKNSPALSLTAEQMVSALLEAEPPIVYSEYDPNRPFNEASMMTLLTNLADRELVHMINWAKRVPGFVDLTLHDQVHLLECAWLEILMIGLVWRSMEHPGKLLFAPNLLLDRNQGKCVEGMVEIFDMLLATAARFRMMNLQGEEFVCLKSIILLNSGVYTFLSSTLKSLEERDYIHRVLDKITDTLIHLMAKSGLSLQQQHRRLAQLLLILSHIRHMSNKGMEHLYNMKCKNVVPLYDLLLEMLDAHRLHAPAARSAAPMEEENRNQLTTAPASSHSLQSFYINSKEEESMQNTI

OCCNCCO
inactive: [1] | [2]

CCOC(N)=O
inactive: [1] | [2] | [3]

O=C(O)c1ccc2c(c1)nc(C(=O)NC1CCN(C3CC3)CC1)n2Cc1cc(-c2ccc(Cl)s2)on1
inactive: [3]
active: [1] 18.6 µM | [2] 15.8 µM

NC(=O)N(O)[C@@H]1COc2cc(OCc3ccccc3)ccc21
inactive: [1]

O=C(O)c1cccc(C(=O)O)c1
inactive: [1] | [2]

OC(Cn1cncn1)(Cn1cncn1)c1ccc(F)cc1F
inactive: [1] | [2]

CC(C)CC(C)O (stereo unspecified)
inactive: [1] | [2]

O=C(O)c1cccc(C[C@@H]2COc3ccc(OCc4nc5cc(F)ccc5s4)cc3[C@@H]2O)c1
inactive: [1] | [2] | [3]

NC(N)=O
inactive: [1] | [2]

c1ccc2c(c1)-c1cccc3c1c-2cc1ccccc13
active: [1] 36.5 µM | [2] 4.1 µM

CC(C)c1nnc2ccc(-c3ocnc3-c3cc(F)ccc3F)cn12
active: [1] 66.8 µM | [2] 37.1 µM

C=CCc1cc(S(=O)(=O)c2ccc(O)c(CC=C)c2)ccc1O
inactive: [9] | [10] | [11] | [12] | [13] | [15]
active: [4] 1.53 µM | [1] 24.3 µM | [2] 24.5 µM | [5] 1.19 µM | [6] 1.36 µM | [7] 1 µM | [3] 76.7 µM | AR (gene 367) [8] 26.2 µM | [14] 4.14 µM | [16] 3.63 µM

CCN(CC)C(=S)SSC(=S)N(CC)CC
active: [1] 25.8 µM | [2] 26 µM | [3] 25.4 µM | [18] 0.309 µM | AR (gene 367) [8] 25.6 µM
inactive: AR (gene 367) [17] | [11] | [12] | [13] | [14] | [16]
